mHTT-CaM PPI inh = mHTT-calmodulin interaction abrogation | inhibition, % at 15 µM | 190,000 compounds, 3.6% hits | P42858 | AlphaScreen His-mHTT/GST-CaM binding, luminescence
Pf apPOL block = Pf-apPOL DNA polymerase inhibition; inhibition, % at 10 µM; 210,000 compounds, 0.25% hits; Recombinant Pf-apPOL, molecular beacon fluorescence, 1.5 h
Of the large screens only hits and unclear results are named; the others gave an inactive call. The full list was thinned out, with hits kept by preference. Rule as the data show it: active = inhibition above about 50%; inactive = the rest.

O=C(CSc1ncc(-c2ccccc2)[nH]1)Nc1ccccc1Cl	none
O=S(=O)(NCC(c1cccs1)N1CCc2ccccc2C1)c1cccs1 (centres undefined)	none
O=C1c2ccccc2C(=O)c2c(O)c(O)cc(O)c21	mHTT-CaM PPI inh 75.0
CCn1c(C2CCN(S(=O)(=O)c3cccc(F)c3)C2)nc2cccnc21 (centres undefined)	none
O=[N+]([O-])c1ccc(N2CCSCC2)nc1	Pf apPOL block 66.2
Nc1nc2n(n1)C(c1cccs1)CC(c1ccc(Cl)cc1Cl)N2 (centres undefined)	mHTT-CaM PPI inh 78.5
CCC(=O)Nc1ccccc1Cl	none
COc1ccc(C2CC(c3ccc(-c4ccccc4)cc3)Nc3nnnn32)cc1 (centres undefined)	mHTT-CaM PPI inh 64
C=C1CCN([C@@H](CC(C)C)C(=O)Nc2nc3ccc(Cl)cc3s2)S(=O)(=O)c2ccccc21	mHTT-CaM PPI inh 94
Cc1ccc(NC(=O)N2CCC3(CC2)Nc2cc(F)ccc2-n2cccc23)cc1	mHTT-CaM PPI inh 61
CC1=CC(c2ccc(Cl)cc2)n2nc(NC(=O)c3ccccc3)nc2N1 (centres undefined)	none
CCNC(=O)C1CC(=O)N(CCc2c[nH]c3ccc(Cl)cc23)C1 (centres undefined)	none
O=C1S/C(=C\c2ccccc2F)C(=O)N1CNc1ccc(Br)cc1	none
O=C(c1cccs1)N1CCN(c2cc(N3CCCC3)c(F)cc2[N+](=O)[O-])CC1	none
COc1ccc(CCC(C)Nc2ccc(OC)cc2OC)cc1 (centres undefined)	mHTT-CaM PPI inh 85
CCOc1ccc(CN(CCc2ccc3c(c2)OCO3)Cc2cc(OC)c(OC)c(OC)c2)cc1	none
Cc1ccc2[nH]cc(CCNC(=O)CC3CCN(C(=O)c4ccccc4Cl)CC3)c2c1	mHTT-CaM PPI inh 78.9
COc1cccc(NC(=O)C2CC(=O)N(CCc3c[nH]c4ccc(F)cc34)C2)c1 (centres undefined)	none
COc1ccc(-c2ncc3c(n2)CCN(C(=O)Nc2ccc(C)c(F)c2)C3)cc1	none
COc1ccccc1NC(=O)N1CCC(c2ccn3ncc(C(=O)N4CCCC4)c3c2)CC1	none
CCCOC(=O)C1C2C=CC3(CN(c4ccccc4Br)C(=O)C13)O2 (centres undefined)	none
OC(CN1CCN(c2ccc(Cl)cc2)CC1)c1ccc2c(c1)CCN2 (centres undefined)	none
COCCn1c(CC2CCN(C(=O)c3ccc(Cl)s3)C2)nc2cccnc21 (centres undefined)	none
CCNC(=O)C1Cc2ccc(OC)cc2N2CCN(Cc3ccc(F)cc3)CC12 (centres undefined)	none
COCc1cc(C(C)(C)C)c(O)c(O)c1C(C)(C)C	mHTT-CaM PPI inh 62
COc1cccc(C2Nc3ccccc3NC3=C2C(=O)CC(c2ccccc2)C3)c1OC (centres undefined)	none
COc1ccc(CNC(=O)c2cnn3c(C)c(Cc4cccc(Cl)c4)c(C)nc23)cc1	none
CC(=O)Nc1ccc(Nc2cc(C(C)C)c(O)c(C(C)C)c2)cc1	mHTT-CaM PPI inh 74
Cc1ccc(CC(=O)N2CCc3c(c(C(=O)NCc4ccc(Cl)cc4)nn3C)C2)cc1	mHTT-CaM PPI inh 78
COc1cc(/C=C/C(=O)Nc2ccc3nc(N4CCN(C)CC4)cc(C)c3c2)cc(OC)c1OC	none
CC(C)COc1ccc2c(c1)c1c3n2CCNC3CCC1 (centres undefined)	none (no result: Pf apPOL block)
O=C(NC1CCCCC1)c1cc2c(s1)CCN(C(=O)c1ccccc1)C2	none
CCOc1ccccc1CN1CCCC1c1cc(CC)no1 (centres undefined)	none
Cc1ccccc1NC(=O)C1CC(=O)NC(=N)S1 (centres undefined)	none
NS(=O)(=O)c1ccc(CNC(=O)Cc2csc(NC(=O)c3cccs3)n2)cc1	none
COc1cc(CN2CCc3nc(Nc4ccc5c(c4)OCO5)ncc3C2)ccc1OC(C)C	mHTT-CaM PPI inh 82
COc1cccc(C(=O)Oc2cc(C)[nH]c(=O)c2[N+](=O)[O-])c1OC	none
O=S(=O)(NCCCCCc1nc2ccccc2[nH]1)c1ccc(Cl)c(Cl)c1	mHTT-CaM PPI inh 66.0
Cc1ccc2[nH]cc(CCN3CC(C(=O)Nc4ccc(F)cc4)CC3=O)c2c1 (centres undefined)	none
CCc1ccc(NC(=O)C2CC(=O)N(CCc3c[nH]c4ccc(F)cc34)C2)cc1 (centres undefined)	mHTT-CaM PPI inh 56.8
CC1CCN(Cc2nc(C(=O)NC3CCCCC3)co2)CC1	none
COc1cc(OC)c2c(-c3ccccc3)cc(=O)oc2c1C(CC(=O)N1CCOCC1)c1ccc2c(c1)OCO2 (centres undefined)	none
Cc1cccnc1Nc1nc(-c2ccc(O)cc2O)cs1	mHTT-CaM PPI inh 100.0
COc1cc(C(=O)N2CCN(C34CC5CC(CC(C5)C3)C4)CC2)cc(OC)c1OC	none
O=C(c1cccc(Br)c1)N1N=C(C(F)(F)F)CC1(O)c1ccc(Cl)cc1 (centres undefined)	none
COc1cc(/C=C2N=C(/C=C/c3ccc(Cl)cc3Cl)OC\2=O)cc(OC)c1OC	none
Cc1ccc(C2=NN(C(=O)CN3CCCC3)C(c3ccc4c(c3)OCO4)C2)cc1 (centres undefined)	none
Cc1ccccc1CNC(=O)C1CCN(C(=O)c2cccnc2-c2ccccc2C)CC1	none
O=C1N(Cc2ccccc2)c2ccccc2C1(Cc1ccccc1)c1ccccc1 (centres undefined)	none (no result: mHTT-CaM PPI inh)
Cc1ccnc(N2CCCC(C(=O)NCc3ccc(N(C)C)cc3)C2)n1 (centres undefined)	none
Cn1nc(C(=O)NCc2ccc(Cl)cc2)c2c1CCN(C(=O)C1CC1)C2	mHTT-CaM PPI inh 82.9
COc1cc(/C=C2\C(=O)NC(=O)N(c3ccc(C)cc3)C2=O)cc(Cl)c1O	none
Cc1ccc([N+](=O)[O-])cc1NC(=O)C1CC1	none
Cc1ccc(C)c(NC(=O)C2(C)Oc3cccnc3N(C)C2=O)c1 (centres undefined)	none
COc1ccc(CC(=O)Nc2ccc(N3CCCC3=O)c(OC)c2)cc1OC	none
O=C(Nc1ccc2c(c1)OCO2)C1CCN(c2cc(N3CCSCC3)ncn2)CC1	none
COc1ccc(-c2nnc(NC(=O)c3ccc(S(=O)(=O)N(C)C)cc3)o2)cc1	none
COc1ccc([C@H]2CN(c3ccc(OC)cc3)C(=O)[C@@H]2CC(=O)Nc2ccc(Br)cc2)cc1	mHTT-CaM PPI inh 54.7
O=C(O)C1CC(=O)N(Cc2ccc3c(c2)OCO3)C(=Nc2ccc(Cl)cc2)S1 (centres undefined)	none
CC1=C(C#N)c2nc(N)c(C#N)c(C)c2/C1=C/c1cccs1	none (no result: Pf apPOL block)
O=[N+]([O-])c1cccc(C=Nc2ccc3nc(-c4ccccc4)[nH]c3c2)c1	none
O=C(Cn1ccc2ccc(N3CCCCCC3)nc21)NC1CCCCC1	mHTT-CaM PPI inh 50
Cc1c(Cl)cccc1NC(=O)Cn1ccc2c(=O)[nH]ccc21	none
NC(=O)c1ccc(NC(=O)C2CC(=O)N(CCc3c[nH]c4ccc(Cl)cc34)C2)cc1 (centres undefined)	mHTT-CaM PPI inh 100.1
CC1=CC(C)(C)Nc2cc(CN(C)C)c(O)cc21	mHTT-CaM PPI inh 98
CNC(=O)c1cc(NC)nc2c(Cl)cccc12	none
N#CCCc1cccc(NC(=O)c2cc3n(n2)C(C(F)(F)F)CC(c2ccc(Cl)cc2)N3)c1 (centres undefined)	mHTT-CaM PPI inh 74
COc1ccc(CN2COc3ccc4c(c3C2)OC(=Cc2ccco2)C4=O)cc1OC	mHTT-CaM PPI inh 53
Cc1ccc(Cl)c2c1C(=O)c1ccccc1C2=O	none
COc1ccc(-c2csc(Nc3ccc(S(N)(=O)=O)cc3)n2)cc1OC	mHTT-CaM PPI inh 50.5
CCOc1ccc(S(=O)(=O)N=C2C=C(Nc3ccccc3)C(=O)c3ccccc32)cc1	mHTT-CaM PPI inh 90.0
CC(C)(C)C1CC=C2C(C#N)=C(N)C(C#N)(C#N)C(c3ccc(Cl)cc3)C2C1 (centres undefined)	mHTT-CaM PPI inh 62.0
CC(C)(C)OC(=O)COc1ccc2c(c1)OC(=CC1=Cc3ccccc3OC1)C2=O	none
CCN1c2ccc(C)cc2C(=O)NC12CCN(C(=O)c1ccc3c(c1)OCO3)CC2	none
Cc1cccc(C(=O)N2CCc3c(c(C(=O)NCc4ccc(Cl)cc4)nn3C)C2)c1	mHTT-CaM PPI inh 91
COc1ccc(S(=O)(=O)N2CCN(c3cccc(Cl)c3)CC2)cc1	none
CCN1CCC2(CC1)N=C(c1ccc(C)cc1C)CC(c1cc(Cl)ccc1O)N2 (centres undefined)	mHTT-CaM PPI inh 90
Cc1ccc(CN2CCc3c(cc(C(=O)NCc4ccncc4)n3C)C2)cc1	none
COc1ccc(OC)c(NC(=O)c2c(NCc3cccc(F)c3)sc3c2CCC3)c1	mHTT-CaM PPI inh 73
COc1cccc2c1OC1(CCC(C)CC1)N1N=C(c3ccc(C)o3)CC21 (centres undefined)	mHTT-CaM PPI inh 85
